This is a sample that favours compounds with a hit; in the whole collection about 7.4% have one here.
Rab9 prom act = activators of Rab9 promoter; Huh7 Rab9 promoter-luciferase reporter, luminescence, 24 h; Potency, µM (doses to about 9.22 µM), inactives show at the top dose activation, negative = inhibition, most hits filed as activators; 320,000 compounds, 2.8% hits; AID 485297; note: % of control where 0% means no effect; nearly all actives have a fitted effect of over 60% in size
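Luciferase signal after 10 min detection reagent at ambient indicates Rab9 promoter upregulation; stably transfected Huh7 cells were treated 24 h with compound in DMSO at 37 °C, 5% CO2.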
ELG1 genotox = induces genotoxicity in HEK293T cells with luciferase-tagged ELG1; HEK293T ELG1-luciferase reporter, luminescence, 16 h; AID 504466; Potency, µM (highest dose often 46 µM), for inactives: at the top dose activity change, positive = activation, hits mostly activators; 330,000 compounds, 1.3% hits; note: % of control where 0% means no effect; nearly all actives have a fitted effect of over 60% in size
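ELG1-luciferase HEK293T cells, 2,000/well; compound pinned in; 16 hr, 37 °C, 5% CO2; ONE-Glo, 30 min RT; luminescence on CCD imager.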
Luc counter = blocks Kinase-Glo luciferase, a counter-screen artifact; Potency, µM (titrated, usually from 38.3 µM), for inactives: at the highest dose activity change, negative = inhibition, hits mostly inhibitors; Kinase-Glo luciferase, ATP luminescence, 8 min; 200,000 compounds, 0.28% hits; Q27757; note: % is set by controls: 0 for no effect and ±100 for the full control effect; nearly all actives have a fitted effect of over 60% in size
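Luminescence was the read-out, taken after 8-minute incubation at ambient temperature. Luciferase turned over luciferin with 10 uM ATP in imidazole pH 7.2 buffer containing KCl, MgCl2, Tween 20 and BSA.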
SMN2 splice enh = increases expression of the SMN2 splice variant; HEK293 SMN2-luciferase splicing reporter, luminescence, 30-36 h; Potency, µM (series often up to 46.1 µM), for the others: top-dose activity change, positive = activation, usual class: activators; 210,000 compounds, 2.8% hits; note: % of control where 0% means no effect; nearly all actives have a fitted effect of over 55% in size
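HEK293 cells carry an SMN2 […]–luciferase reporter in which exon 7 inclusion puts luciferase in frame. Cells were plated 10-12 h before compound addition, then incubated 30-36 h at 37C. ONE-Glo luminescence was read; sodium butyrate at 4.5 mM final served as control.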
NPC1 promoter act = activates the NPC1 promoter; Huh7 NPC1 promoter luciferase reporter, 24 h; AID 485313; Potency, µM (top dose mostly 9.22 µM), for the others: at the top dose activation, most hits filed as activators; 320,000 compounds, 2.4% hits; note: % of control where 0% means no effect; nearly all actives have a fitted effect of over 60% in size
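Luciferase expression driven by the NPC1 promoter was measured in stably transfected Huh7 cells after a 24 h compound incubation, using a luciferase reagent and a luminescence read.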
FLuc counter = firefly luciferase modulation, counter-screen for miR-21 project; P08659; purified FLuc, Km substrates, luminescence inhibition; Potency, µM (doses to about 57.5 µM), for inactives: at the highest dose activity change, negative = inhibition, hits mostly inhibitors; 360,000 compounds, 6.9% hits; AID 588342;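 note: plate controls were vehicle for no effect and reference inhibitor for full effect; nearly all actives have a fitted effect of over 55% in size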
Target sequence (P08659 whole entry, looked up): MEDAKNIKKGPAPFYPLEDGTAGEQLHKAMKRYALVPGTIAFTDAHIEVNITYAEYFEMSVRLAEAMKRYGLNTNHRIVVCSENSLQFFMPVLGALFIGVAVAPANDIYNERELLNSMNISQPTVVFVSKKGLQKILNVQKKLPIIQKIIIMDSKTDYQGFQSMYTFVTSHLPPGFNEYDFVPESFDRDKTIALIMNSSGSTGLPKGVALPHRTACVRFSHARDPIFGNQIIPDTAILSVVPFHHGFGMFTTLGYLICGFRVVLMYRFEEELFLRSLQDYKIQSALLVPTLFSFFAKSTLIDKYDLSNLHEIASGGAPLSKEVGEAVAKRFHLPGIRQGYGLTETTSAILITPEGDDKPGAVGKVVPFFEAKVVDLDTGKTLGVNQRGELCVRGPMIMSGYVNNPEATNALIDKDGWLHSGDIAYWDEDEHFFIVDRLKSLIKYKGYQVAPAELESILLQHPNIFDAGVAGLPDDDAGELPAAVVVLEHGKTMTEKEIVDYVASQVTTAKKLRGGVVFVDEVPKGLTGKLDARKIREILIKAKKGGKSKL
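Purified P. pyralis luciferase (10nM final) with 10uM D-luciferin and 10uM ATP (Km levels) in 50mM Tris acetate pH 7.5, 10mM Mg acetate, 0.01% Tween-20, 0.05% BSA; qHTS 6-point titration, ~60 µM downward; luminescence read.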
* = called active by the depositor; [ ] = remark or other dose. Calls come from the whole dose curve; as a rule, active = well fitted curve in the direction sought with a large enough effect; inconclusive = small, poorly fitted or top-dose-only effect, or another doubt; inactive = no such curve, though single readings can be large; an effect the other way counts as inactive or inconclusive. Potency is the fitted concentration of half-maximal effect.

Results for O=S(=O)(c1cccc(C(F)(F)F)c1)N1c2ccccc2-n2cccc2[C@H]1c1cccnc1 ?
Luc counter: -5%[7.66 µM]; SMN2 splice enh: -42%[9.22 µM]

Results for CCC(=O)N/N=C/c1ccc(-c2ccc(Cl)cc2)o1 ?
Rab9 prom act: 30%; ELG1 genotox: 18%; Luc counter: 0%; NPC1 promoter act: 0%; FLuc counter: 15µM*

How did O=C(NC1CCCCC1)c1ccc(Cn2c(SCc3ccccc3F)nc3cccnc32)cc1 do in these assays?
FLuc counter: 8.5µM*

Results for Cn1ccc(NC(=O)Nc2ccc(Cl)cc2Cl)n1 ?
Rab9 prom act: inconclusive; ELG1 genotox: inconclusive; Luc counter: 2%; SMN2 splice enh: 14µM*; NPC1 promoter act: inconclusive; FLuc counter: 15µM*

Results for Cc1c(C(=O)Nc2cccnc2)oc2ccc(Br)cc12 ?
Rab9 prom act: 3.2µM*; ELG1 genotox: 18µM*; NPC1 promoter act: inconclusive; FLuc counter: 2.7µM*

What do the screens show for `COc1ccccc1NC(=O)C(=O)NNC(=O)COc1ccc2ccccc2c1`?
Rab9 prom act: -5%; ELG1 genotox: -2%; NPC1 promoter act: -1%; FLuc counter: -3%

How did Cc1ccc(-c2csc(NC(=O)c3cccc(S(=O)(=O)N4CCN(C)CC4)c3)n2)cc1 do in these assays?
Rab9 prom act: 1%; ELG1 genotox: -5%; Luc counter: -8%; SMN2 splice enh: -70%; NPC1 promoter act: -5%; FLuc counter: -19%

What do the screens show for `COc1ccc2[nH]c(=O)c3c(c2c1)OC(C)(C)C=C3`?
Rab9 prom act: -3%; ELG1 genotox: -6%; Luc counter: -2%; SMN2 splice enh: 12%; NPC1 promoter act: 18%; FLuc counter: 1%

What do the screens show for `O=C(NC1CC1)c1sc2cc(F)ccc2c1Cl`?
Rab9 prom act: inconclusive; ELG1 genotox: inconclusive; NPC1 promoter act: 23%; FLuc counter: 9.5µM*

What do the screens show for `COC(=O)C1CCN(C(=O)COC(=O)CSc2ccc(C(N)=O)cc2[N+](=O)[O-])CC1`?
Rab9 prom act: -2%; ELG1 genotox: 2%; NPC1 promoter act: -4%; FLuc counter: 2%

Results for Cc1ccc(-c2cc(C(=O)N3CCOCC3)c3cc(C)ccc3n2)cc1 ?
Rab9 prom act: 5%; ELG1 genotox: 1%; NPC1 promoter act: 15%; FLuc counter: 6.7µM*

Results for Cc1ccc(C(=O)CSc2nnc(-c3ccco3)n2Cc2ccccc2)cc1 ?
Rab9 prom act: inconclusive; ELG1 genotox: 13%; Luc counter: -8%; SMN2 splice enh: 19%; NPC1 promoter act: inconclusive; FLuc counter: inconclusive

What do the screens show for `CCOC(=O)c1cc(-c2ccc(OC)cc2)n(CCC(=O)NCc2ccc(OC)cc2)c1C`?
FLuc counter: -11%

How did COc1ccc(S(=O)(=O)Nc2cc(S(=O)(=O)c3ccccc3)c(O)c(C)c2C)cc1 do in these assays?
SMN2 splice enh: 4%; FLuc counter: inconclusive

Results for Cc1cc(N2CCCCC2)nc2ccc(NC(=O)CCC(=O)NCCC(C)C)cc12 ?
Rab9 prom act: 3.2µM*; ELG1 genotox: inconclusive; Luc counter: 0%; SMN2 splice enh: 65%; NPC1 promoter act: inconclusive; FLuc counter: 7.6µM*

How did CCOCC(=O)N1CCc2ccccc21 do in these assays?
Rab9 prom act: 3%; ELG1 genotox: -6%; Luc counter: 0%; SMN2 splice enh: 25%; NPC1 promoter act: -3%; FLuc counter: 1%

Results for CC(=O)c1cccc(NC(=O)NCc2ccccn2)c1 ?
Rab9 prom act: inconclusive; ELG1 genotox: 9.2µM*; Luc counter: -2%; SMN2 splice enh: 16µM*; NPC1 promoter act: inconclusive; FLuc counter: 9.5µM*

Results for O=C(NCC1(c2ccccc2)CCOCC1)c1cccs1 ?
Rab9 prom act: -5%; ELG1 genotox: -4%; Luc counter: -2%; SMN2 splice enh: 6%; NPC1 promoter act: 1%; FLuc counter: -2%

How did O=C(O)c1ccc2c(c1)C(=O)N([C@H](Cc1c3ccccc3cc3ccccc13)C(=O)O)C2=O do in these assays?
Rab9 prom act: -3%; NPC1 promoter act: -7%; FLuc counter: 0%

How did Cc1c(C(=O)O)oc2c(F)cccc12 do in these assays?
Rab9 prom act: -3%; ELG1 genotox: 0%; Luc counter: 3%; SMN2 splice enh: 7%; NPC1 promoter act: -3%; FLuc counter: -20%

How did CC(C)C(O)(C#CCN1CCCCC1)C(C)C do in these assays?
Rab9 prom act: 0%; ELG1 genotox: 4%; NPC1 promoter act: -1%; FLuc counter: 5%

What do the screens show for `COc1cccc(C(=O)/C=C/c2ccc(SC)cc2)c1`?
Rab9 prom act: -5%; ELG1 genotox: 2%; Luc counter: -25%; SMN2 splice enh: -22%; NPC1 promoter act: 0%; FLuc counter: 3.4µM*

What do the screens show for `COC(=O)c1c(C)[nH]c(C(=O)/C=C/c2cccc(Cl)c2)c1C`?
Rab9 prom act: inconclusive; ELG1 genotox: inconclusive; Luc counter: 1%; SMN2 splice enh: inconclusive; NPC1 promoter act: inconclusive; FLuc counter: inconclusive

Results for Cc1nn(-c2ccccc2)c(Cl)c1/C=N/NC(=O)c1cccnc1 ?
Rab9 prom act: 1%; ELG1 genotox: 9%; Luc counter: -1%; SMN2 splice enh: inconclusive; NPC1 promoter act: 0%; FLuc counter: 13µM*

How did Cc1cc(C)nc(Nc2n[nH]c(-c3ccccc3Br)n2)n1 do in these assays?
Rab9 prom act: inconclusive; ELG1 genotox: 18µM*; Luc counter: -18%; SMN2 splice enh: 81%; NPC1 promoter act: inconclusive; FLuc counter: 9.5µM*

Results for COc1cc2cnc(-c3ccccc3)c(-c3ccc(C(F)(F)F)cc3)c2cc1OC ?
Rab9 prom act: -5%; ELG1 genotox: -10%; NPC1 promoter act: -4%; FLuc counter: -3%

Results for O=C(Cn1nnc(-c2ccccc2)n1)OCc1ccccc1 ?
Rab9 prom act: 0%; ELG1 genotox: -1%; Luc counter: -6%; SMN2 splice enh: -3%; NPC1 promoter act: 2%; FLuc counter: inconclusive

How did CC(=O)OCC(=O)c1c[nH]c2ccccc12 do in these assays?
Rab9 prom act: 0%; ELG1 genotox: 1%; Luc counter: -6%; SMN2 splice enh: -1%; NPC1 promoter act: 4%; FLuc counter: -16%

What do the screens show for `NS(=O)(=O)c1cccc(NC(=O)COC(=O)CNC(=O)c2ccc(-c3ccccc3)cc2)c1`?
Rab9 prom act: 0%; ELG1 genotox: -1%; NPC1 promoter act: 5%; FLuc counter: 6.7µM*

What do the screens show for `CCCCC(=O)Nc1ccc(NC(=O)c2ccc3c(c2)OCO3)cc1OC`?
Rab9 prom act: 0%; ELG1 genotox: 13%; Luc counter: -4%; SMN2 splice enh: 29%; NPC1 promoter act: 15%; FLuc counter: 11µM*

Source: PubChem BioAssay
